Among all 91,000 compounds or so, about 290 (0.32%) were called active. Roughly 7% stayed inconclusive and do not appear here. Calls follow the shape of the dose curve; as a rule, active = well fitted inhibition curve with a large enough effect; inconclusive = small, poorly fitted or top-dose-only effect; inactive = no such curve, though single readings can be large or run the other way. The full list was thinned out, with actives kept by preference.
target: Single-stranded DNA cytosine deaminase (Homo sapiens) (UniProt Q9GZX7); assay: Primary qHTS assay for inhibitors of Activation Induced Cytidine Deaminase (AID): AID signal; details: AID deamination FRET fluorescence, UDG-coupled, 4 h; series mostly up to 115 µM; activity change, negative = inhibition: at the top concentration; also: nearly all actives have a fitted effect of over 25% in size
Sequence (Q9GZX7 whole entry, looked up): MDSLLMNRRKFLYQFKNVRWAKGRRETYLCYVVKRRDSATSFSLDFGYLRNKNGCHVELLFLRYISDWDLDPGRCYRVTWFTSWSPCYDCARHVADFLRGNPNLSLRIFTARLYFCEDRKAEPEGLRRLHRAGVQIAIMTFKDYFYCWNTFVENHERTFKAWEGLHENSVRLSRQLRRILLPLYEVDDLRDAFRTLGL
Excerpt: Assay Provider (PI) Patricia Gearhart Ph.D.
National Institute on Aging
National Institute of Health (NIH), Bethesda, MD
Assay Provider (PI) Rahul Kohli Ph.D.
Perelman School of Medicine
University of Pennsylvania, Philadelphia, PA
Activation-Induced Deaminase (AID) is a cytosine deaminase which converts cytosine into uracil within stretches of ssDNA. The presence of uracil in DNA initiates a cascade of mutagenic DNA repair to introduce point mutations and DNA double strand breaks. Specific targeting of AID to the immunoglobulin heavy chain loci (Igh) promotes mutagenesis in the antibody variable region for somatic hypermutation (SHM) or switch regions leading to class switch recombination (CSR). However, AID also plays a role in accumulating unnecessary mutations across the genome. Mis-targeting of AID results in the initiation of tumor development and leads to greater drug resistance among cancer cells when continually expressed. To identify an AID inhibitor, a small molecule library will be screened in collaboration with NCATS core facility at NIH. To confirm biological function, inhibitors will be examined in an in vitro murine B-cell activation assay and subsequent secondary validation screens. Top molecules will be further screened to identify inhibitory efficacy against a wild type primary splenocytes assay. Using these approaches, we hope to identify a small molecule with great efficacy and low toxicity for use as a molecular probe to further characterize AID's intricacies, or even as a therapeutic.
A FRET based analysis of cytosine deamination, was developed to identify potential inhibitors of AID catalytic activity. This screen has two signal output, Read 1 evaluates the AID inhibition response. The second readout (Read 2) evaluates UDG response and is uses as a counterscreen to exclude false positive inhibitors. Inhibition in AID and inactivity in the UDG signal is the desired outcome for this assay.
SEQUENCE No. (e.g., 1, 2, 3, etc.); […] (e.g., Cells, Incubation, Reagent, etc.); VALUE; DESCRIPTION
1a; Reagent; 3 uL; [4/3x] 1 uM AID/2.67 U/mL UDG
1b; Reagent; 3 uL; 2 U/mL UDG
1c; Reagent; 3 uL; 1 uM AID
2a; Compound; 46 nL; Follow-up plates (0.64 uM - 10 mM)
2b; Control; 46 nL; ATA ([…] - 10 mM)
3; Time; 10 min; incubation at room temperature
5; Time; 4 hr; incubation at room temperature
6; Reagent; 4 uL; [2x] 250 mM NaOH
7; Time; 15 sec; centrifuge at 1000 rpm
8; Time; 30 min; incubation at room temperature
9a; Detection; fluorescence (Read 1: AID); EnVision (PerkinElmer) plate reader, 540 excitation and 590 emission filters
9b; Detection; fluorescence (Read 2: UDG); EnVision (PerkinElmer) plate reader, 560 excitation and 665 emission filters
NOTES (numbers refer to sequence above)
1a; Reagents were dispensed in a medium-binding black solid-bottom Greiner plates (789176F) using a BioRptr liquid dispenser. Dispense 3 uL of [4/3x] 1 uM AID (provided by Kohli lab) and [4/3x] 2 U/mL UDG (NEB M0280L) into columns 1, 2, 5 to 48.
1b; Dispense 3 uL of [4/3x] 2 U/mL UDG into column 3.
1c; Dispense 3 uL of [4/3x] 1 uM AID into column 4.
2a; Compound (7-points [uM] (0.64; 3.2; 16; 80; 400; 2,000; 10,000; 20,000) double pin-transferred (Dip Factor = 2) using the Kalypsys (Wako USA) pintool equipped with a 1536 pinhead for a final concentration range of 7.32 nM - 114 uM.
2b; 10 mM Aurintricarboxylic Acid (Sigma A1895) (ATA, 8-point, n = 2, 1:2.5 dilution in column 2) double pin-transferred (Dip Factor = 2) using the Kalypsys (Wako USA) pintool equipped with a 1536 pinhead for a [final] range of 186 nM - 114 uM.
3; Room temperature incubation.
4; Dispense 1 uL of substrate mixture from the Kohli lab [4x] […] DJC20 and [4x] 250 nM DJC23 into columns 1 to 48 .
5; Room temperature incubation.
6; Dispense 4 uL of substrate mixture [2x] 250 mM NaOH into columns 1 to 48.
7; Centrifugation step to remove bubbles.
8; Room temperature incubation
9a; Fluorescence signal (column label AID) was read using the EnVision plate reader. […]
% is scaled to controls: 0 for no effect and ±100 for the full control effect; potency is read from the fitted curve at half-maximal effect.

Activity change, negative = inhibition, inactive:
CCn1c(SCC(=O)c2ccc(Cl)cc2Cl)nnc1-c1cnccn1 -7.85%, Cn1c(=O)n(Cc2ccccc2)c(=O)c2c1nc(NCc1ccccc1)n2Cc1ccccc1 -8.97%, COc1cc(C(=O)NC2CCOC2=O)cc(OC)c1OC (configuration not stated) -0.451%, O=C1CCCc2nccc(-c3ccc(Cl)cc3)c21 -2.16%, CC(=O)N1CCC(C(=O)Nc2ccc(Br)cc2)CC1 -1.32%, COC(=O)c1ccc(NC(=O)c2noc3c2COc2ccc(C)cc2-3)cc1 1.38%, CCn1nc(C)cc1-c1nn2c(-c3cccc(Cl)c3Cl)nnc2s1 -5.05%, Cc1cn[nH]c1C#N 4.84%, COc1ccc(-c2cc3c(=O)n(CC(=O)NCc4cccc(Br)c4)ncn3n2)cc1 -2.07%, CCOC(=O)C1CCN(C(=O)COC(=O)c2cn(-c3ccccc3)nc2-c2ccc(Cl)cc2)CC1 -1.08%, COc1ccc(CCC(=O)NCc2ccc3c(c2)CCN3C(=O)c2ccc(F)cc2)cc1 -16.6%, Cc1cccc(C)c1-n1ncc(C(=O)NCCCN2CCCCC2)c1C1CCN(C(=O)OC(C)(C)C)CC1 -19.3%, Cc1c(C)n(Cc2ccc(Cl)cc2)c2ccc(C(=O)N3CCN(c4ccccc4F)CC3)cc12 -18.3%, CCOc1ccccc1C(=O)NCc1ccc2c(c1)CCN2C(=O)c1ccc(F)cc1 -1.92%, CC(C)CNC(=O)NC1=C(C#N)C(C)(C)Cc2ccccc21 -1.37%, CCn1ccc(C(=O)Nn2c(C)nc3sc4c(c3c2=O)CCC(C)C4)n1 (configuration not stated) 1.64%, Cc1[nH]nc2c1C(c1cccc(OCc3ccc(Cl)cc3)c1)C(C#N)=C(N)O2 (configuration not stated) 8.28%, Cn1nc(C(F)(F)F)c(Cl)c1C(=O)NC1CCCC1 0.508%, CCOc1ccc(C(=O)Nc2ccc3nc4c(c(Nc5ccccc5OC)c3c2)CCCC4)cc1 -3.06%, Cc1cc(Nc2ccccc2)n2nc(Cc3ccc(Cl)cc3)nc2n1 -19.8%, Cc1ccccc1NC(=O)c1cc2c(=O)n3cccc(C)c3nc2n1Cc1ccccc1 -5.68%, CCOc1ccc(C(=O)Nc2cc(C(F)(F)F)ccc2Cl)cc1Cl 3.9%, COc1ccc(-c2cc(COC(=O)Cc3cccc(F)c3)on2)cc1 3.81%, Cc1ccccc1C(C)NC(=O)c1cc(-c2ccccc2)n[nH]1 (configuration not stated) -6.39%, O=[N+]([O-])/C=C/c1ccc(-c2ccccc2)o1 -1.14%, Cc1ccc(CN2CCC(CNC(=O)c3cnn(-c4ccc(C)cc4)c3C3CCN(C(=O)OC(C)(C)C)CC3)CC2)cc1 -21.8%, O=C(Cc1ccc(Cl)c(Cl)c1)NCC1CN(Cc2ccccc2)CCO1 (configuration not stated) -0.709%, O=C1SCCC1NC(=O)C(Sc1ccccc1)c1ccccc1 (configuration not stated) -6.8%, Cc1cccc2c(=O)c(-c3ccccc3)c(NC(=O)c3ccc([N+](=O)[O-])cc3)oc12 -3.76%, CCc1ccc(CCC(=O)NC)cc1 -3.77%, COc1ccc(S(=O)(=O)N2CCc3c(c(-c4nnc(SC)n4C)nn3C)C2)cc1 -13.2%, C=CCn1c(Oc2ccc(F)cc2)nc2c1c(=O)n(C)c(=O)n2C -10%, O=C(/C=C/c1ccc(OCc2ccccc2)cc1)c1cccnc1 -9.09%, O=C(CCCCC(=O)OCC(=O)c1ccc(Br)cc1)OCC(=O)c1ccc(Br)cc1 19.4%, CCCc1cc(=O)oc2cc(OS(=O)(=O)c3cccc(C#N)c3)ccc12 -6.87%, Cc1noc(C)c1COc1cccc(C(=O)Nc2ccc(S(=O)(=O)NCc3ccco3)cc2)c1 -5.53%, Cc1n[nH]c(=O)c2c(NC(=O)CSc3nnc(C4CC4)n3Cc3ccccc3)oc(C)c12 11.5%, O=C(NCc1ccc(F)cc1)NC1CC1 10.1%, O=C(CSc1nc2c(c(=O)n1CCc1ccccc1)SCC2)Nc1cccc2ccccc12 -4.61%, COC(=O)c1ccc(C(=O)OC(C)C(=O)C23CC4CC(CC(C4)C2)C3)cc1 (configuration not stated) -5.4%, COc1ccc(C(=O)/C(C#N)=C\c2ccccc2C(F)(F)F)cc1 -17.9%, COCCn1cnnc1SC(C)C(=O)c1ccc(F)cc1 (configuration not stated) 3.25%, Cc1cccc(C(=O)OC2CCCN(C)C2)c1 (configuration not stated) 1.04%, CC(C)(C)OC(=O)N1CCC(c2c(C(=O)N3CCN(c4cccc(Cl)c4)CC3)cnn2-c2cccc(Cl)c2)CC1 -19.6%, CC(=O)c1ccc(NC(=O)NCCCN(C)CC(F)(F)F)cc1 7.31%, CCCCn1c(N2CCN(CCc3ccccc3)CC2)nc2c1c(=O)[nH]c(=O)n2C -4.37%, O=C(NCCc1ccc(C(F)(F)F)cc1)c1ccccn1 -1.76%, N#C/C(=C/c1cccc([N+](=O)[O-])c1)c1ccc(C(F)(F)F)cn1 -16.6%, CCC/C=N/NC(=O)c1ccc(C)cc1C -3.8%

Potency, active:
CCCCn1c(CNC(=O)C23CC4CC(CC(C4)C2)C3)nnc1SCC(=O)Nc1ccc(C)cc1 44.7 µM, COc1ccc(Cn2cc(C(=O)c3ccc(C)cc3)c(=O)c3cc(OC)c(OC)cc32)cc1 44.7 µM, CCCn1c2ccccc2c2cnn(CC(=O)N(CC)c3cc(C)ccc3C)c(=O)c21 35.5 µM
